Experimental data from PMC7862700, “An all-to-all approach to the identification of sequence-specific readers for epigenetic DNA modifications on cytosine”.

Experiments:
Assay in all cases: DAPPL (digital affinity profiling via proximity ligation, sequencing); 10 mM Tris-HCl pH 7.5, 50 mM NaCl, 1 mM DTT, 4% glycerol, room temperature, 30 min; GST-TFs on glutathione beads, 16-mer random dsDNA library, 0.1% formaldehyde crosslink after washing; high values mean tight binding
Details in all cases: protein: recombinant; tags: N-terminal GST; dsDNA, one strand shown
[1] = biological target: T1, FLI1 (Homo sapiens, UniProt Q01543 1-452)
T1 sequence: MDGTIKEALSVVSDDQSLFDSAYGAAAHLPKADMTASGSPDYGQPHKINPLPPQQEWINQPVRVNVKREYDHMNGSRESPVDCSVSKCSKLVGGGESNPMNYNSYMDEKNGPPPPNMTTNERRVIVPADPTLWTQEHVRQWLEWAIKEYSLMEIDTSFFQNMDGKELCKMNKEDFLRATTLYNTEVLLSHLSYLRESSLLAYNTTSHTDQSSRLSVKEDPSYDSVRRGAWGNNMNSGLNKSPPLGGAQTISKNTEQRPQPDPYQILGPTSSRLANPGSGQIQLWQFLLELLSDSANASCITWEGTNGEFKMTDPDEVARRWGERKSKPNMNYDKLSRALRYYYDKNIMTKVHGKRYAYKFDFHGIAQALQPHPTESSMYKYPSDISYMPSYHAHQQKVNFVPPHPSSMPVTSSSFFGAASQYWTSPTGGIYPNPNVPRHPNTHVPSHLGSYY
Procedure, shortened: (§1)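 Yeast served to express human transcription factors as GST fusions, which were then captured on glutathione beads and labelled with DNA barcodes. Pooled with a tag-only sample, they were incubated with 200 nmole of a 16-mer random double-stranded DNA library for 30 min at room temperature in Tris/NaCl/DTT/glycerol buffer, washed, crosslinked with 0.1% formaldehyde, ligated by proximity, amplified by PCR and sequenced. Dividing each hexamer's read frequency for a factor by its frequency for the tag-only sample gives the binding signal.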

[2] = biological target: T2, ELK1 (Homo sapiens, UniProt P19419 1-428)
T2 sequence: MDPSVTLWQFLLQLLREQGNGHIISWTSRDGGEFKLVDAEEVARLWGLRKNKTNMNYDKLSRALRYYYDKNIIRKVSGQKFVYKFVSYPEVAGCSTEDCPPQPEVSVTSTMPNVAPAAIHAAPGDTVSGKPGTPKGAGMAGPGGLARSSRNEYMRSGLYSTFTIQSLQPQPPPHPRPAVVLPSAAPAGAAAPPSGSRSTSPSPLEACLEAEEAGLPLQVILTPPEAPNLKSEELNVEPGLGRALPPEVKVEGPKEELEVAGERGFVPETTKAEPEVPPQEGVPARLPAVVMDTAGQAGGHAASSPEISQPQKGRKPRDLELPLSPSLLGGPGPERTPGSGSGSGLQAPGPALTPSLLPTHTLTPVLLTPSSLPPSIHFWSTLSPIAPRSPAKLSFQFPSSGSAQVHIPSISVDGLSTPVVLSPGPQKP
Procedure, shortened: as §1

[3] = biological target: T3, GABPA (Homo sapiens, UniProt Q06546 1-454)
T3 sequence: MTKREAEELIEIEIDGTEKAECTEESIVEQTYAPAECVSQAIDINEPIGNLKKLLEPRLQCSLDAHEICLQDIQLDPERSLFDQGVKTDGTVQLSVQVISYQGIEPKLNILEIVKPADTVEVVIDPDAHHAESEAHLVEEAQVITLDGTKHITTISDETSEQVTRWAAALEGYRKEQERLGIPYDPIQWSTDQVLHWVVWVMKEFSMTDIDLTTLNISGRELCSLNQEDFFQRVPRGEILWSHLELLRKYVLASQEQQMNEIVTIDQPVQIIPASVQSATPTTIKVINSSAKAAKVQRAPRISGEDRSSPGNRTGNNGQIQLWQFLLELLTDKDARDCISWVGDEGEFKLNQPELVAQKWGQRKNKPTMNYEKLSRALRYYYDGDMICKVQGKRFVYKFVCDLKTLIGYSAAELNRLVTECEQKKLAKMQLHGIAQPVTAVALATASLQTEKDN
Procedure, shortened: as §1

[4] = biological target: T4, ERG (Homo sapiens, UniProt P11308 1-479)
T4 sequence: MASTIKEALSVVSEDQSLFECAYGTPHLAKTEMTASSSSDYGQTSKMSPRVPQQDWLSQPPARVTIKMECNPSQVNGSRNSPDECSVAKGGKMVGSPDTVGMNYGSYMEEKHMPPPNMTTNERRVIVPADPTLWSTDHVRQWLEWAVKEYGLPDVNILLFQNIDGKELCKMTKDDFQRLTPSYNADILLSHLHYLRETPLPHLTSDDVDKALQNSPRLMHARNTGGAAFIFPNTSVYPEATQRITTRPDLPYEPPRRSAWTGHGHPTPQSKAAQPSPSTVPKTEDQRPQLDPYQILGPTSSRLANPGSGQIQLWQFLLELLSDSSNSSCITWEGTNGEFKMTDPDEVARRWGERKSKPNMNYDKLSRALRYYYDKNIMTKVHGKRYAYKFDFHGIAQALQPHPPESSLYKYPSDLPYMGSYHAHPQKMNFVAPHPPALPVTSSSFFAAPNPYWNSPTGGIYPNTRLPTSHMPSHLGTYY
Procedure, shortened: as §1

[5] = biological target: ELF1 (Homo sapiens, UniProt P32519 1-619)
Chain of ELF1 (P32519 whole entry): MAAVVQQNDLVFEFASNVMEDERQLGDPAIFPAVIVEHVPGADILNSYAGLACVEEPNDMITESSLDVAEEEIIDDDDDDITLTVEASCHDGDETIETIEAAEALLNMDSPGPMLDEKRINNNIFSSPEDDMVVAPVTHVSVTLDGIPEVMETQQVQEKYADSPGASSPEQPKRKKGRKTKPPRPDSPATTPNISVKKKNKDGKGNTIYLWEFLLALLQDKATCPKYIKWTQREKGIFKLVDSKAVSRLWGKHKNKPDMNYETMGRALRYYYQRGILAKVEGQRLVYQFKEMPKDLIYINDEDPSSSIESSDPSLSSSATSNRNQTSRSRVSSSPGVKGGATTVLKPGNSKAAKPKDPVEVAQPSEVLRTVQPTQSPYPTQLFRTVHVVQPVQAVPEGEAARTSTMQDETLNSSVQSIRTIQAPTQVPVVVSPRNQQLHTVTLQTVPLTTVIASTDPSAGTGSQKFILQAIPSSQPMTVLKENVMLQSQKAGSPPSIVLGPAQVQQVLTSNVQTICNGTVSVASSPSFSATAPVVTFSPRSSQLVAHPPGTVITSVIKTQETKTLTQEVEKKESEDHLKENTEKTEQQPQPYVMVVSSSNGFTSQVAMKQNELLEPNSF
Procedure, shortened: as §1

[6] = biological target: T5, EHF (Homo sapiens, UniProt Q9NZC4 1-300)
T5 sequence: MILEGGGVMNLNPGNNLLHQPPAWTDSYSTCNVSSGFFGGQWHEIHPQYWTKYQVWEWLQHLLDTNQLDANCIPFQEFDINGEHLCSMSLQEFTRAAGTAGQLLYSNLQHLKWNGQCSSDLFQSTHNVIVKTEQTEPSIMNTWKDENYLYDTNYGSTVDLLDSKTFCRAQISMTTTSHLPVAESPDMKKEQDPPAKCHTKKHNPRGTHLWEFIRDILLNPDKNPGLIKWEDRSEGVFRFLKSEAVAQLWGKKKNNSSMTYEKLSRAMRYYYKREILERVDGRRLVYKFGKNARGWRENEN
Procedure, shortened: as §1

[7] = biological target: SPI1 (Homo sapiens, UniProt P17947 1-270)
Procedure, shortened: as §1

[8] = biological target: SPIB (Homo sapiens, UniProt Q01892 1-262)
Chain of SPIB (Q01892 whole entry): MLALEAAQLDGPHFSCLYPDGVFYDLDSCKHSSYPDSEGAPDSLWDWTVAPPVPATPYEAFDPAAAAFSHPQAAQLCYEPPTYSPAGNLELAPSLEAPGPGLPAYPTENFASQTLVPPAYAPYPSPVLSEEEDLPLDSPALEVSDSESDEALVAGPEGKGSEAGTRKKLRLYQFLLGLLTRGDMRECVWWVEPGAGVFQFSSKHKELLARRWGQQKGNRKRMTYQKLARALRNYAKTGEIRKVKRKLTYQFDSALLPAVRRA
Procedure, shortened: as §1

[9] = biological target: T6, ELK3 (Homo sapiens, UniProt P41970 1-407)
T6 sequence: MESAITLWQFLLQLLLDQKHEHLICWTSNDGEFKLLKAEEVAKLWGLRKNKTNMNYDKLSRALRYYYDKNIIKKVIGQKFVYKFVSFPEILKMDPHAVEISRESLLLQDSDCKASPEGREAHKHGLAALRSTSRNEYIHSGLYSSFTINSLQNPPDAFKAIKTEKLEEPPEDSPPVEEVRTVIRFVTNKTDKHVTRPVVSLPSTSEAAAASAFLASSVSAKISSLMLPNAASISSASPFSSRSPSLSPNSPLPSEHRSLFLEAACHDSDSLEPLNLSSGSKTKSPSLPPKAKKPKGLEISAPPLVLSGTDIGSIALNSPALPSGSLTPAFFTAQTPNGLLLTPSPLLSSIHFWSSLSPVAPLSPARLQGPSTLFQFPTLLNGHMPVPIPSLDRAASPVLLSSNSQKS
Procedure, shortened: as §1

Question: Which binding signal [1] does the source give for AACCCT here?
Answer: 1.31 fold enrichment (6-mer frequency, TF over GST control)

Question: What about the binding signal [2] of the same sequence?
Answer: 1.4 fold enrichment (6-mer frequency, TF over GST control)

Question: And the binding signal [3]?
Answer: 1.29 fold enrichment (6-mer frequency, TF over GST control)

Question: And the binding signal [4]?
Answer: 1.23 fold enrichment (6-mer frequency, TF over GST control)

Question: And the binding signal [5]?
Answer: 1.35 fold enrichment (6-mer frequency, TF over GST control)

Question: What about the binding signal [6] of the same sequence?
Answer: 1.18 fold enrichment (6-mer frequency, TF over GST control)

Question: What about the binding signal [7] of the same sequence?
Answer: 1.32 fold enrichment (6-mer frequency, TF over GST control)

Question: What about the binding signal [8] of the same sequence?
Answer: 1.29 fold enrichment (6-mer frequency, TF over GST control)

Question: And the binding signal [9]?
Answer: 1.5 fold enrichment (6-mer frequency, TF over GST control)
